Experimental data published in PubChem BioAssay (Tox21).
Records with an inconclusive call do not appear. A call without a number means that no potency is given here. Calls of active or inactive are those of the source. The call rests on the fitted dose curve; in most records, active means well fitted cell-killing curve with a large enough effect in the repeat runs; inconclusive means weak or mixed curves, or effect the other way; inactive means flat fitted curve, though single readings scatter.

What was measured:
[1] = cAMP Responsive Elements (CRE) small molecule antagonists, cell-based qHTS assay: qHTS cell viability counter screen (AID 2060913); further: nearly all actives have a fitted effect of over 40% in size; further: potency means the concentration at half of the fitted maximal effect
Summary of the method: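 Cytotoxicity counter screen multiplexed with the CRE-bla antagonist read: HEK293T cells in DMEM with dialyzed FBS and 25 mM HEPES were treated 3 hrs under 0.25 uM final NKH477, then viability measured by CellTiter-Glo luminescence.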

[2] = cAMP Responsive Elements (CRE) small molecule agonists, cell-based qHTS assay: qHTS cell viability counter screen (AID 2060914);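 further: viability read after 3 h of compound exposure; nearly all actives have a fitted effect of over 50% in size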
Summary of the method: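 Cytotoxicity counter screen multiplexed with the CRE-bla reporter assay in HEK 293T cells: 3 h compound exposure at 37 °C, followed by CellTiter-Glo luminescence measured in the same wells.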

| SMILES | Potency [1] | Potency [2] |
| --- | --- | --- |
| O[C@@H](CNC[C@H](O)[C@H]1CCc2cc(F)ccc2O1)[C@@H]1CCc2cc(F)ccc2O1 | inactive | inactive |
| CN/C(=C\[N+](=O)[O-])NCCSCc1ccc(CN(C)C)o1 | inactive | inactive |
| Cc1ccccn1 | inactive | inactive |
| Cc1c(I)c(=O)n(-c2ccccc2)n1C | inactive | inactive |
| N[C@@H](Cc1cc(I)c(Oc2ccc(O)c(I)c2)c(I)c1)C(=O)O | inactive | inactive |
| CC(=O)SC[C@@H](C)C(=O)N1CCC[C@H]1C(=O)N[C@@H](Cc1ccccc1)C(=O)O | inactive | inactive |
| CC(C)(c1ccccc1)c1ccc(Nc2ccc(C(C)(C)c3ccccc3)cc2)cc1 | inactive | inactive |
| Cc1cc(C(=O)O)ccc1[N+](=O)[O-] | inactive | inactive |
| CCCCCCCCCCCCCCC[C@H](O)[C@@H](N)CO | inactive | inactive |
| Cc1ccc(C(C)C)cc1 | inactive | inactive |
| c1ccc(CNCCNCc2ccccc2)cc1 | inactive | inactive |
| O=C(O)c1cccnc1C(=O)O | inactive | inactive |
| CCCCC/C=C/CC(=O)OC | inactive | inactive |
| CCN(CC)CCNC(=O)c1cc(Br)c(N)cc1OC | inactive | inactive |
| Cc1ccc2nc(-c3ccc(N)cc3)sc2c1S(=O)(=O)O | inactive | inactive |
| CCCOC(=O)c1c(Cl)c(Cl)c(Cl)c(Cl)c1C(=O)OCCC | inactive | inactive |
| c1cc(C(c2ccc(OCC3CO3)cc2)c2ccc(OCC3CO3)cc2)ccc1OCC1CO1 (stereo unspecified) | inactive | inactive |
| Cc1cc(O)c(C)c(C)c1O | inactive | inactive |
| COC(=O)CCCCC(CCSS/C(CCO)=C(\C)N(C=O)Cc1cnc(C)nc1N)SC(C)=O (stereo unspecified) | inactive | inactive |
| C/C=C/C(=O)O | inactive | inactive |
| O=C1c2ccccc2C(=O)N1CO | inactive | inactive |
| CC/C=C(\C(=O)N[C@@H]1C(=O)N2C(C(=O)OCOC(=O)C(C)(C)C)=C(COC(N)=O)CS[C@H]12)c1csc(N)n1 | inactive | inactive |
| CC(C)CCOC(=O)c1ccccc1 | inactive | inactive |
| Cc1ccc(O)c2ncccc12 | inactive | inactive |

| SMILES | Potency [1] | Potency [2] |
| --- | --- | --- |
| Brc1nc2ccccc2s1 | inactive | inactive |
| OCc1ccccn1 | inactive | inactive |
| O=C(O)c1cc(O)c2c(c1)C(=O)c1cccc(O)c1C2=O | inactive | inactive |
| CCNC(=O)[C@@H]1CCCN1C(=O)[C@H](CCCN=C(N)N)NC(=O)[C@H](CC(C)C)NC(=O)CNC(=O)[C@H](Cc1ccc(O)cc1)NC(=O)[C@H](CO)NC(=O)[C@H](Cc1c[nH]c2ccccc12)NC(=O)[C@H](Cc1cnc[nH]1)NC(=O)[C@@H]1CCC(=O)N1 | inactive | inactive |
| O=C(O)c1ccccc1C(=O)Nc1ccc(S(=O)(=O)Nc2nccs2)cc1 | inactive | inactive |
| O=C1CCCN1CCO | inactive | inactive |
| O=C[O][Al]([O]C=O)[O]C=O | inactive | inactive |
| Nc1cccc(S(=O)(=O)O)c1 | inactive | inactive |
| CC/C=C\CCOC(=O)c1ccccc1O | inactive | inactive |
| C#CC1(O)CC[C@H]2[C@@H]3CCC4=CCCC[C@@H]4[C@H]3CC[C@@]21C (stereo partly specified) | inactive | inactive |
| Cc1onc(-c2c(Cl)cccc2Cl)c1C(=O)N[C@@H]1C(=O)N2[C@@H]1SC(C)(C)[C@@H]2C(=O)O | inactive | inactive |
| CN(C[C@@H](CC[N+]12CCC(C3CCCCC3)(CC1)CC2)c1ccc(Cl)c(Cl)c1)C(=O)c1cc(C(F)(F)F)cc(C(F)(F)F)c1 | 54.5 µM (active) | inactive |
| Cc1cccc(C)c1NC(=O)CN(CC(=O)O)CC(=O)O | inactive | inactive |
| CCCCCCC1CCCC(=O)O1 (stereo unspecified) | inactive | inactive |
| CC(C)(C)NC[C@H](O)COc1nsnc1N1CCOCC1 | inactive | inactive |
| Cc1ncc([N+](=O)[O-])n1CC(O)CCl (stereo unspecified) | inactive | inactive |
| CC(=O)Nc1ccc(N=Nc2cc(C)ccc2O)cc1 | inactive | inactive |
| COc1ccccc1[N+](=O)[O-] | inactive | inactive |
| CCOC(=O)C1=C(C)NC(C)=C(C(=O)OCC)C1c1ccccc1/C=C/C(=O)OC(C)(C)C | inactive | inactive |
| Cc1cc(C)c(C(=O)O)c(C)c1 | inactive | inactive |
| C=CC/C=C/C | inactive | inactive |
| CC1=C(O)C(=O)CO1 | inactive | inactive |
| Cc1ccc2n[nH]nc2c1 | inactive | inactive |
| CC(=O)CCC(=O)O | inactive | inactive |
